An excerpt weighted towards active compounds, which were near 4.5% of everything screened.
Mdm2-MdmX inh – disrupts the human Mdm2-MdmX interaction; SaOS-2 split-luciferase Mdm2/MdmX complementation, luminescence; inhibition, % at 8 µM; 3% of 330,000 active; AID 485346;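 active = inhibition of at least 50% at 8 µM in the primary screen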
CSC inhib – cancer stem cell inhibition | cancer stem cell-like cells viability, luminescence | inhibition, % at 7.5 µM | 1.1% of 300,000 active | AID 2717; in the data active = inhibition above about 75%; inconclusive = no clear call, values can overlap the other calls; tested in HMLE shEcad cells
697 NFkB inh – inhibitors of the PMA/ionomycin-induced NF-kB reporter in 697 B cells; 697 B-cell NF-kB luciferase reporter, 16 h; inhibition, % at 4 µM; 0.33% of 330,000 active; AID 435022; in the data active = inhibition above about 35%
Beta apoptosis – beta cell apoptosis inhibition. INS-1E cytokine-induced death, ATP luminescence, 48 h; percent of positive-control rescue, neutral wells zero. protection from apoptosis, % (no concentration beside the values). 0.8% of 300,000 active. AID 435005;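 active = Every replicate reaches about 75%, or at least half do and their mean reaches it too, limit read from the data; inconclusive = At least half of replicates reach the limit but their mean does not; inactive = Under half of replicates reach the limit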;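 also: 0% = cytokine-treated negative control wells and 100% = positive control rescue; higher means more ATP so stronger rescue from cytokine killing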
Jurkat NFkB inh – lowers PMA/ionomycin-induced NF-kB signal in Jurkat cells | PMA/ionomycin-induced NF-kB luciferase reporter, luminescence | inhibition, % at 4 µM | 0.53% of 330,000 active | AID 435003; in the data active = inhibition above about 50%
Gli-Sufu antag – Gli-Sufu pathway antagonism; 0.74% of 340,000 active; inhibition, % at 5 µM; Sufu-KO-LIGHT fibroblasts, Gli luciferase reporter luminescence;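 active = inhibition above about 55%, limit read from the data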;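 also: 0% = DMSO-treated cells and 100% = wells with medium but no cells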
Mdm2 MdmX conf – human Mdm2/MdmX binding inhibition, confirmed. AID 489028. 55% of 10,000 active. shares compounds with Mdm2-MdmX inh. luminescent assay. inhibition, % at 8 µM; in the data active = inhibition above about 40%
Full FLuc ctr – counter-screen for Mdm2/MdmX inhibitors: full-length luciferase; shares compounds with Mdm2-MdmX inh; SaOS-2 full-length luciferase counterscreen, luminescence; inhibition, % at 8 µM; 77% of 6,200 active; AID 504607;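 active = mean inhibition at 8 µM reaching about 37%, which flags the compound as non-specific, limit read from the data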;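 also: p53-null SaOS-2 cells with luciferase driven by a doxycycline-inducible promoter; compound on cells about two nights before reading with doxycycline added after day one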
Starred values were filed as active, the others as inactive; u = inconclusive; x = no result given.

SMILES	Mdm2-MdmX inh	CSC inhib	697 NFkB inh	Beta apoptosis	Jurkat NFkB inh	Gli-Sufu antag	Mdm2 MdmX conf	others
Cc1ccc(NC(=O)C(=Cc2ccc(C(=O)O)cc2)C(=O)Nc2ccc(C)cc2C)c(C)c1	100*	159*	-137	71	32	26	99*	Full FLuc ctr=52*
CCCN(CCC)C(=O)CSc1nc2n[nH]c(C)c2c(=N)n1-c1ccc(OC)cc1	50*	2	-26	26	12	13	19
COc1cc2ccccc2cc1C(=O)OCC(=O)N(CC(C)C)c1c(N)n(Cc2ccccc2)c(=O)[nH]c1=O	34	-14	-7	-2	18	5	x
Cc1cccn2c(=O)c3cc(C(=O)NCCc4ccccc4)c(=N)n(CCCn4ccnc4)c3nc12	51*	33	-11	-4	11	-4	18
O=C(NC(=S)Nc1ccc2c(c1)C(=O)c1ccccc1C2=O)c1ccc(F)cc1	69*	20	-102	10	-66	x	-69
Cc1cccc(CN2CCN(C(=O)c3cccc4ccccc34)CC2)c1	4	3	3	-4	-7	-26	x
CCCCC(=O)Nc1ccc2c3c(cccc13)C(=O)N2CC	55*	4	34	-5	4	13	37	Full FLuc ctr=59*
CN1/C(=C/C(=S)NC(=O)C2CCC2)C(C)(C)c2ccccc21	18	8	3	59	15	22	x
COc1cc(CN2CCN(CCCc3ccccc3)CC2CCO)cc(OC)c1 (stereo not drawn)	-47	16	-21	4	-3	17	x
CCOC(=O)CN(C(=O)Cn1nnc(-c2ccc(OC)cc2)n1)C(C(=O)NC1CCCC1)c1ccc(F)cc1 (stereo not drawn)	6	-8	18	-4	14	2	x
O=c1cc(N2CCCCC2)c(-c2ccccc2)nn1Cc1c(Cl)cccc1Cl	56*	104*	-17	16	-10	6	32
Cc1ccc(C(=O)N2N=C(c3ccccc3O)CC2c2ccccc2)cc1 (stereo not drawn)	27	-10	4	7	-2	12	x
NNC(=O)c1[nH]c2ccc(Cl)cc2c1-c1ccccc1	53*	61	10	x	5	0	21
O=C(NC1CCCCC1)C(c1ccc(F)cc1)N(Cc1ccccc1)C(=O)CN1C(=O)c2ccccc2S1(=O)=O (stereo not drawn)	61*	-4	5	3	-8	14	66*	Full FLuc ctr=94*
CN(C)CCCNC(=O)CC1C[C@H](C(=O)N2CCOCC2)[C@@]2(CCC3CCCC3)c3[nH]c4ccccc4c3CCN2C1=O (stereo partly drawn)	36	x	-6	-4	-3	-2	x
CCCn1c(N)c(Sc2ccccc2[N+](=O)[O-])c(=O)n(CCC)c1=O	10	x	11	-2	-3	2	x
COc1ccccc1OCCNC(=O)c1ccc(NC(=O)CC2SC(N3CCCC3)=NC2=O)cc1 (stereo not drawn)	x	x	x	x	x	4	x
Cc1ccccc1CN1[C@@H]2c3ccccc3C[C@@H]2OCCS1(=O)=O	23	4	8	-4	-3	-6	x
CCCn1c(/C=N/Nc2nc3ccccc3[nH]2)nc2ccccc21	x	x	x	x	x	-2	x
Cc1c[n+]([O-])cc(C)c1[N+](=O)[O-]	x	x	x	x	x	8	x
CCC(=O)Nc1ccc(-c2cc(-c3ccccc3)nc(-c3ccc(NC(=O)CC)cc3)n2)cc1	84*	-4	-27	17	2	10	38	Full FLuc ctr=64*
CC(Oc1cccnc1[N+](=O)[O-])C(=O)Nc1cccc(Cl)c1 (stereo not drawn)	13	-1	19	-2	-6	-5	x
COc1ccccc1NC(=O)CSc1nc2n[nH]c(C)c2c(=N)n1-c1ccccc1Cl	68*	17	11	x	11	15	41*	Full FLuc ctr=71*
COC(=O)c1c(C(=O)OC)c(-c2ccc(OC)cc2)n2c1CS(=O)(=O)C2	23	1	13	6	4	6	x

Bioassay records (PubChem)
